Compound activity as filed in PubChem.
A selection: hits, their analogues and other compounds. The true share with any hit is near 2%.
CHT block = inhibitors of human choline transporter CHT; actives 0.86% (n = 310,000); CHT-expressing cells, membrane potential dye, choline response; hits give low values; B-score at 10 µM; High affinity choline transporter 1 (Homo sapiens), Q9GZV3;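 active = B-score over 3 SD under the library average, and starting fluorescence ratio not unusually high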;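 note: choline stimulus applied at its EC90 after an EC20 pre-addition; B-score computed on integrated fluorescence ratio after choline addition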
Target sequence (Q9GZV3 whole entry, looked up): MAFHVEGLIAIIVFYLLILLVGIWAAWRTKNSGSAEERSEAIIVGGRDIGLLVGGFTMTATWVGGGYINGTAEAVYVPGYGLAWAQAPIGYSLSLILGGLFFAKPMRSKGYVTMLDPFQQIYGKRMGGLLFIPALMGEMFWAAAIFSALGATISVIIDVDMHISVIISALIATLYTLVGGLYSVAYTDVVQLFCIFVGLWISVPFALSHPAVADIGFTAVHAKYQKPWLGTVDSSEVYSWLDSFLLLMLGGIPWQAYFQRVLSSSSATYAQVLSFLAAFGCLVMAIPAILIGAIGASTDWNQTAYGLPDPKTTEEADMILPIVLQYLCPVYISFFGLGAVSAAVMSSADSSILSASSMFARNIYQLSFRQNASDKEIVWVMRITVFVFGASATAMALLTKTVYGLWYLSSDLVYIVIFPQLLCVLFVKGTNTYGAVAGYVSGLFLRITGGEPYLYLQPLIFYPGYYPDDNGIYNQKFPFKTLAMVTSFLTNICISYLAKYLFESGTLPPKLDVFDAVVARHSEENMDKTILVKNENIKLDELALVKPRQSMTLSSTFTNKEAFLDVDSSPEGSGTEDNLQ
Kir21 inh = inhibitors of mouse Kir2.1 inward-rectifier potassium channel; HEK293-Kir2.1, FluxOR thallium flux fluorescence; hits give low values; B-score at 10 µM; actives 0.85% (n = 310,000);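 active = fluorescence ratio B-score at or below minus 3 SD of library scores, with starting-brightness B-score within 2 SD, cut at about -4.2 in these data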;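 note: channel flux triggered by added potassium and thallium sulfate stimulus; B-score of peak minus minimum fluorescence over baseline after thallium stimulus; more negative B-score means stronger Kir2.1 block with less thallium influx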
CHT allo act = CHT positive allosteric modulators, primary screen, cell-based, membrane potential dye, choline EC20. AID 488977, 2010. B-score at 10 µM. CHT-expressing cells; hits give high values; LV-AA mutant CHT in HEK293 cells. actives 0.49% (n = 310,000);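 active = initial fluorescence not abnormally high and integrated response B-score, plate-corrected, over 3 SD above library mean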
TAG inh = inhibitors of triacylglycerol accumulation, primary screen, cell-based, uHTS, fluorescence, H9c2 | H9c2 cells, Nile Red lipid (TAG) fluorescence; cells loaded with 200 µM oleic acid | inhibition, % at 12.5 µM | actives 0.66% (n = 230,000);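 active = pattern-corrected inhibition of lipid staining of at least 50% with the nuclear-stain viability signal not falling by more than 50%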
CHT inh conf = CHT inhibitors, confirmation, cell-based, membrane potential dye, duplicate; shares compounds with CHT block; CHT-expressing cells, choline membrane potential dye; LV-to-AA substituted CHT, HEK293 cells; CHT activity remaining % of control (hits give low values), % at 10 µM; actives 70% (n = 2,400); AID 493221, 2011;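 active = choline transporter activity left, mean of duplicates at 10 µM, below buffer-only control mean minus 3 SD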;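 note: depolarization triggered by choline at its EC90 following an EC20 pre-addition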
HEK293 MPD ctr = membrane potential effects in parental HEK293, counter-screen for CHT inhibitor project, cell-based, membrane potential dye; choline response; active = decrease or increase beyond buffer ±3SD; membrane potential ratio readout (active if shifted either direction beyond buffer ±3SD; no single direction) at 10 µM; shares compounds with CHT block; actives 4% (n = 2,400); AID 493222, 2011;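 note: parental cells lack the transporter so any hit is non-specific; ratio is peak minus trough fluorescence over baseline after EC90 choline challenge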
Hits are given with their value; i = inactive; nt = no result shown.

SMILES | CHT block | Kir21 inh | CHT allo act | TAG inh | CHT inh conf | HEK293 MPD ctr
C=CCn1c(NC(=O)c2ccccc2Cl)c(C#N)c2nc3ccccc3nc21 | -5.8 | i | i | i | i | i
c1ccc(C(c2ccccc2)N2CCN(Cc3nnnn3C3CCCC3)CC2)cc1 | -5.57 | i | i | i | i | i
CC1Cc2nc(SCC(=O)N3CCCc4ccccc43)n(C)c(=O)c2S1 (stereo unspecified) | -7.6 | i | i | i | 24% | i
CCCc1nnc(NC(=O)c2nc(S(=O)(=O)Cc3ccc(C)cc3)ncc2Cl)s1 | -7.4 | i | i | nt | 7.6% | i
NC(=O)C1=C[C@@H](c2ccc(Br)cc2)C[C@@H](OCc2ccc(CO)cc2)O1 | i | i | i | i | nt | nt
NC(=O)c1cccc2c3c([nH]c12)CCCC3 | i | i | i | i | nt | nt
N#Cc1nc(Cc2cccc3ccccc23)oc1NCCCN1CCOCC1 | -5.7 | -6 | i | nt | 69% | i
CCN(CC)c1ccc(/C=N/NC(=O)c2ccco2)c(O)c1 | -5.19 | i | i | i | i | i
N/C(=C\C(=O)c1cc(Cl)ccc1O)C(Cl)(Cl)Cl | i | i | i | i | nt | nt
Cc1ccc(-c2csc3ncn(CC#N)c(=O)c23)cc1 | -5.61 | i | i | nt | 50.0% | i
COc1cccc(/C=N/NC(=O)C(=O)NCc2cccnc2)c1OC | -5.9 | i | i | i | i | i
Cc1nn(-c2nnc(NCc3ccccc3)nn2)c(C)c1Br | -5.3 | i | i | i | i | i
c1ccc(CN2CCC(N3CCN(Cc4ccc5c(c4)OCO5)CC3)CC2)cc1 | i | i | i | i | nt | nt
CCCOc1ccc(C(=O)NNC(=S)NC(=O)c2cccs2)cc1 | -9.4 | i | i | nt | i | i
O=C(NNc1nc(-c2ccccc2)cs1)c1ccccc1 | -7.8 | i | i | nt | 62% | i
COCC(=O)NC1CCN(S(=O)(=O)c2ccc(C(=O)O)cc2)CC1 | i | i | i | nt | nt | nt
O=c1c2cc(Br)ccc2nc(-c2ccc(Cl)cc2)n1O | -6.12 | i | i | nt | 41.2% | i
CCOC(=O)c1sc(=S)n(CC)c1NC(=O)C1CC1 | -6.1 | i | i | i | 71% | i
COc1ccc(-c2nc(CN3CCN(c4ncnc5ccccc45)CC3)c(C)o2)c(OC)c1 | -5.1 | i | i | i | 52% | i
CCCCNc1c(-c2ccc(SC(C)CC)cc2)nc2cnccn12 (stereo unspecified) | nt | nt | nt | i | nt | nt
CC(C)(C)CC(C)(C)NC(=S)Nc1ccc2nc(-c3ccccn3)c(-c3ccccn3)nc2c1 | -8.4 | i | i | i | 45% | i
Cc1nc(CCN2C(=O)c3ccccc3C2=O)cs1 | i | i | i | i | nt | nt
CC(C)[C@H](NC(=O)c1ccccc1)C(=O)OCC(=O)c1ccc2c(c1)NC(=O)CO2 | -9 | i | i | nt | 33% | i
C=CCN1CCN(C(=O)c2cc3c(s2)CCCC3)CC1 | i | i | i | i | nt | nt
Cc1ccc(Cl)cc1N1CCN(C(=O)Cc2c(C(=O)O)[nH]c3ccccc23)CC1 | i | i | i | nt | nt | nt
SMILES | CHT block | Kir21 inh | CHT allo act | TAG inh | CHT inh conf | HEK293 MPD ctr
COc1nc(C)cc(C)c1S(=O)(=O)c1ccc(Cl)cc1 | i | i | i | nt | nt | nt
c1ccc2c(N3CCCCC3)nc(N3CCCCC3)nc2c1 | i | i | i | i | nt | nt
O=C(COC(=O)[C@@H]1CCCN1S(=O)(=O)c1ccccc1F)NCc1ccc2c(c1)OCO2 | nt | nt | nt | i | nt | nt
Cc1cc(/C=N/NC(=O)c2c(Br)cnn2C)c(C)n1-c1cccc(Br)c1 | i | i | i | nt | nt | nt
CC1CCC2(CC1)NC(=O)N(CC(=O)N1CCN(C(=O)c3cccs3)CC1)C2=O (stereo unspecified) | nt | nt | nt | i | nt | nt
O=C(c1ccco1)N1CCN(C(=O)c2ccc(COc3ccc(Cl)cc3Cl)o2)CC1 | -6.3 | i | i | i | i | i
Cn1c(N2CCOCC2)c(/C=N/OC(=O)c2ccc(F)cc2)c2ccccc21 | -7.4 | i | i | nt | 44% | i
O=[N+]([O-])c1cccc(S(=O)(=O)Nc2ccc(Cc3ccncc3)cc2)c1 | -6.1 | i | i | i | 59% | i
Cc1cc(Cl)ccc1OCCCC(=O)N1CCN(C(=O)c2ccco2)CC1 | -5.3 | i | i | nt | 68% | i
N#CCN1CCN(CCC(=O)Nc2ccc(OCc3ccccc3)cc2)CC1 | i | i | i | i | i | i
O=C(NC1CCCCC1)C(c1ccc2ncccc2c1)N(Cc1ccc2c(c1)OCO2)C(=O)c1ccc2c(c1)OCCO2 (stereo unspecified) | -14 | i | i | nt | 30% | i
Cn1ccnc1SCC(=O)NC1CCCC1 | i | i | i | nt | nt | nt
Cc1ccc(S(=O)(=O)Oc2ccccc2/C=C2\SC(=O)NC2=O)cc1 | -5.6 | i | i | i | 49% | i
Cc1cc(C)n2c(SCC(=O)NC3CCCCC3C)nnc2n1 (stereo unspecified) | -5.39 | i | i | i | 70.5% | i
Cn1cc([N+](=O)[O-])c(C(=O)N/N=C/c2cc3c(cc2Br)OCO3)n1 | -9.1 | i | i | i | i | i
O=C(NNc1cc(Cl)cc(Cl)c1)c1cccs1 | -6.1 | i | i | i | 43% | i
Cc1c(NC(=S)NC(=O)c2ccc(-c3ccc(Cl)cc3)o2)cccc1C(=O)O | -8.85 | i | i | i | 55.1% | i
Cc1ccc(S(=O)(=O)NNC(=O)c2sc3nc(C)cc(C)c3c2-n2cccc2)cc1 | -5 | i | i | i | i | i
O=C(O)COCC(=O)N1CCCN(c2nccc(C(F)(F)F)n2)CC1 | i | i | i | nt | nt | nt
O=C(NCc1cc(Cl)cc(Cl)c1)c1ccc2nc([C@H]3C[C@H](O)[C@@H](CO)O3)[nH]c2c1 | nt | nt | nt | i | nt | nt
CCn1c(SCC(=O)Nc2ccc(C(=O)OC)cc2)nnc1-c1cccs1 | i | i | i | i | nt | nt
CCc1nnc(NC(=O)CSc2nnc(-c3ccccc3OC)n2-c2ccc(C)cc2)s1 | i | i | i | i | nt | nt
COc1ccc(Cl)cc1NC(=O)C[n+]1cccc(C)c1 | -8.1 | i | i | nt | 40% | i
CC(C)c1nc(C(=O)N2CCCC(N3CCN(c4cccc(Cl)c4)CC3)C2)cs1 (stereo unspecified) | -12 | i | i | i | 2.6% | i
CC(=O)c1cccc(S(=O)(=O)NC2CCCCCC2)c1 | i | i | i | nt | nt | nt
Cc1cc(C)n2nc(C(=O)OCC(=O)Nc3ccc(F)cc3F)nc2n1 | i | i | i | i | nt | nt
